This is a sample that favours compounds with a hit; in the whole collection about 2.2% have one here.
NPR2 activator: GC-B (human) receptor activation; P20594; HEK293-GC-B cells, CNP EC30, cGMP TR-FRET; 0% at EC30 CNP, 100% saturating CNP; activation, % at 10 µM; 370,000 tested, 0.11% active;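 active = activation at 10 µM reaching about 35% in either raw or pattern-adjusted values, limit read from the data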
PLCb3 inh: blocks human PLC-beta3 enzyme activity. inhibition, % at 12.2 µM. 370,000 tested, 0.18% active. Purified PLC-beta3, fluorogenic substrate, fluorescence. Q01970. AID 720704; in the data active = inhibition above about 11%
Rce1 inh: inhibitors of yeast Ras-converting enzyme; Q03530; yeast membranes, quenched prenylated peptide cleavage fluorescence; calls only; 290,000 tested, 0.27% active;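 active = fall in fluorescence gain of 50% or more versus controls, with final raw signal at or below 3038400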
Target sequence (Q03530 whole entry, looked up): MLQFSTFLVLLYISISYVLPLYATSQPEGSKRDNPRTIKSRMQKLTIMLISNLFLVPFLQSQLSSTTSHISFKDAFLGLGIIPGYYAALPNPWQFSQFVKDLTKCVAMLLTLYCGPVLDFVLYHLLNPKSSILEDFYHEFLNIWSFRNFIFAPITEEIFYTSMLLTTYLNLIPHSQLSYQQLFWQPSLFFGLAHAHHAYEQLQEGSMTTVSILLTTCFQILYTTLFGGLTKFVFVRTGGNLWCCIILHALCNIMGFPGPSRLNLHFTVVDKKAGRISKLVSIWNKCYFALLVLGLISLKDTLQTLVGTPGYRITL
NPR1 activator: GC-A (human) enzyme activation | 370,000 tested, 0.14% active | P16066 | HEK293 GC-A cells, cGMP TR-FRET, EC30 ANP; 0% at EC30 ANP, 100% saturating ANP | activation, % at 10 µM; in the data active = activation above about 40%
PLC-gamma1 inh: PLC-gamma1 (human) inhibition, primary screen | P19174 | purified PLC-gamma1, fluorogenic substrate, fluorescence | inhibition, % at 12.2 µM | 370,000 tested, 0.84% active | AID 720700; in the data active = inhibition above about 9.5%
PfM18AAP inh-1: blocks P. falciparum M18 aspartyl aminopeptidase | inhibition, % at 7.35 µM | 290,000 tested, 1.2% active | recombinant PfM18AAP, H-Glu-NHMec fluorogenic cleavage;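 active = inhibition above the campaign mean inhibition over all tested compounds plus 3 SD, cut at about 28% in these data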
PfM18AAP inh-2: confirmation of Plasmodium falciparum M18 aspartyl aminopeptidase inhibitors. shares compounds with PfM18AAP inh-1. recombinant PfM18AAP, H-Glu-NHMec fluorogenic cleavage. inhibition, % at 7.35 µM. 2,400 tested, 28% active;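 active = mean inhibition over replicate wells above the hit cutoff set for the earlier primary screen, cut at about 29% in these data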
CTSL1 counter: Cathepsin L (human) inhibition, confirmation | shares compounds with PfM18AAP inh-1 | purified cathepsin L1, Z-Leu-Arg-MCA fluorescence | inhibition, % at 5.96 µM | 2,400 tested, under 10 active | AID 2178;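 active = average inhibition across replicates above the hit cutoff set in the earlier primary screen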
Target sequence (P07711 whole entry, looked up): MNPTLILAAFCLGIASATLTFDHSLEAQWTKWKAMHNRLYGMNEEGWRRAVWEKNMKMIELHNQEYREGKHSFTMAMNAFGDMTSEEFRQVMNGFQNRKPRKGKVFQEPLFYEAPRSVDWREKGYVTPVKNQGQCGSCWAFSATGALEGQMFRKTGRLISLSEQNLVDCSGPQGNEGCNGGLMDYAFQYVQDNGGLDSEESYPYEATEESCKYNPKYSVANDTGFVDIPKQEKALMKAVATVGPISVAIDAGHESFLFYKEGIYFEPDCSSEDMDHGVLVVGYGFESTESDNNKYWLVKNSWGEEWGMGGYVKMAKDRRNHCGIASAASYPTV
Large screens that a line does not name were inactive (follow-up assays come after a bar, where shown).

Fc1ccc(-n2c(=S)[nH]c3cccnc32)cc1	PfM18AAP inh-1 37 | PfM18AAP inh-2 inactive | CTSL1 counter inactive
CCOC(=O)C1=C(C)NC(=S)NC1c1ccco1 (stereo not drawn)	PfM18AAP inh-1 35 | PfM18AAP inh-2 inactive | CTSL1 counter inactive
O=C(/C=C/c1cccc(Cl)c1)c1nc2ccccc2[nH]1	PfM18AAP inh-1 32.4 | PfM18AAP inh-2 inactive | CTSL1 counter inactive
Cc1cc(O)c(N)c(C)c1Cl	PfM18AAP inh-1 50 | PfM18AAP inh-2 68 | CTSL1 counter inactive
Cc1ccccc1Cn1nnc(-c2ccc(C(=O)O)cc2)n1	none
COC(=O)c1cc2c(c3c4cc(F)ccc4n(C(=O)c4ccccc4)c13)C(=O)N(C1CCCCC1)C2	none (no result: Rce1 inh, PfM18AAP inh-1)
Cc1csc(/C(=N/OC(=O)c2ccco2)C(N)=O)n1	PfM18AAP inh-1 50.9 | PfM18AAP inh-2 inactive | CTSL1 counter inactive
Cc1ccc(S(=O)(=O)N(C)Cc2ccc(C(=O)N/N=C3\CCCC(=O)C3)cc2)cc1	none
CCOc1ccc(S(=O)(=O)NCc2cccnc2)cc1C	none
Cc1cccc(Cn2c(NC3CCCC3)nc3c2c(=O)[nH]c(=O)n3C)c1	none (no result: Rce1 inh, PfM18AAP inh-1)
COc1cc(C(C[N+](=O)[O-])c2c(C)cc3ccccn23)ccc1O (stereo not drawn)	PfM18AAP inh-1 40 | PfM18AAP inh-2 inactive | CTSL1 counter inactive
COc1ccccc1NC(=O)c1c(NC(=O)CCC(=O)O)sc2c1CCCCC2	none
COC(=O)CCC(=O)Nc1sc(C)c(C)c1C(N)=O	PfM18AAP inh-1 42.8 | PfM18AAP inh-2 inactive | CTSL1 counter inactive
COc1ccc(S(=O)(=O)Nc2cc(SCC(=O)O)c(O)c3ccccc23)cc1	PfM18AAP inh-1 33 | PfM18AAP inh-2 inactive | CTSL1 counter inactive
C[C@H](CO)N1C[C@H](C)[C@@H](CN(C)CC2CC2)Oc2c(NS(=O)(=O)c3ccccc3)cccc2C1=O	none (no result: Rce1 inh, PfM18AAP inh-1)
COc1ccc(NC(=O)Nc2cccc3c2O[C@H](CN(C)S(=O)(=O)c2ccc(OC)cc2)[C@@H](C)CN([C@H](C)CO)C3=O)cc1	none (no result: Rce1 inh, PfM18AAP inh-1)
COCCCNC(=S)N/N=C/c1ccc(O)cc1O	PfM18AAP inh-1 36 | PfM18AAP inh-2 inactive | CTSL1 counter inactive
COc1ccc(NS(=O)(=O)c2cn(C)cn2)cc1	none
COC(=O)[C@]12C[C@H](CC(=O)NCC34CC5CC(CC(C5)C3)C4)C(=O)N(Cc3ccco3)C1=C[C@H](COCc1ccccc1)O[C@@H]2C	none (no result: Rce1 inh, PfM18AAP inh-1)
O=C(Oc1ccccc1O)c1cccc2ccccc12	PfM18AAP inh-1 61.3 | PfM18AAP inh-2 inactive | CTSL1 counter inactive
Cc1cc2oc(=O)sc2cc1NS(=O)(=O)c1ccccc1	PfM18AAP inh-1 36 | PfM18AAP inh-2 inactive | CTSL1 counter inactive
CCCCNC(=O)C1(C(=O)C2CC2)CC(c2ccccc2C(F)(F)F)=NO1 (stereo not drawn)	none (no result: Rce1 inh, PfM18AAP inh-1)
Cc1cc(=S)nc(-c2ccccn2)[nH]1	none
COc1ccc(CN2C/C(=C/c3ccccc3)N3C(=O)C[C@@H](c4ccc5ccccc5c4)N=C23)c(OC)c1	none (no result: Rce1 inh, PfM18AAP inh-1)
COC(=O)C1CN(Cc2cn(Cc3ccc(C)cc3)nn2)CCS(=O)(=O)N1Cc1ccc(F)cc1 (stereo not drawn)	none (no result: Rce1 inh, PfM18AAP inh-1)
O=C(CCc1ccccc1)OCC(=O)c1ccc([N+](=O)[O-])cc1	PfM18AAP inh-1 46.2 | PfM18AAP inh-2 inactive | CTSL1 counter inactive
Cc1ccc(/C=N/Nc2cn[nH]c(=O)n2)o1	PfM18AAP inh-1 48 | PfM18AAP inh-2 inactive | CTSL1 counter inactive
Cc1ccc(-c2cc(C(=O)OC3CCOC3=O)c3ccccc3n2)c(C)c1 (stereo not drawn)	none
O=[N+]([O-])c1cnc2ccccc2c1Sc1ccccc1	none (no result: Rce1 inh, PfM18AAP inh-1)
O=C(CSc1ncn[nH]1)Nc1ccc([N+](=O)[O-])cc1Br	PfM18AAP inh-1 67 | PfM18AAP inh-2 79 | CTSL1 counter inactive
Cc1ccc(C(=O)NN2CCOCC2)cc1[N+](=O)[O-]	none
O=C(N/N=C/c1ccc(O)c(O)c1O)/C(=C/c1ccc([N+](=O)[O-])cc1)NC(=O)c1ccccc1	PfM18AAP inh-1 54 | PfM18AAP inh-2 34 | CTSL1 counter inactive
COc1cc2c(c(OC)c1OC)-c1ccc(N(C)CC(OC)OC)c(=O)cc1[C@@H](NC(C)=O)CC2	PfM18AAP inh-1 45 | PfM18AAP inh-2 inactive | CTSL1 counter inactive
C=CCN1C[C@H](COC(=O)c2ccc(C)c(C)c2)Oc2cccc(F)c2S1(=O)=O	none (no result: Rce1 inh, PfM18AAP inh-1)
O=C(NCCCc1ccccc1)[C@H](Cc1c[nH]c2ccccc12)NC1(C(=O)NCCc2c[nH]c3ccccc23)CCOCC1	none (no result: Rce1 inh, PfM18AAP inh-1)
CN1CCc2cccc3c2C1Cc1ccc(O)c(O)c1-3 (stereo not drawn)	PfM18AAP inh-1 75 | PfM18AAP inh-2 74 | CTSL1 counter inactive
CC(=O)c1c(C)[nH]c(C(=O)NCCc2ccc(Cl)cc2)c1C	PfM18AAP inh-1 61 | PfM18AAP inh-2 inactive | CTSL1 counter inactive
Cc1ccsc1C=Nc1ccc(O)cc1	none (no result: NPR2 activator, PLCb3 inh, NPR1 activator, PLC-gamma1 inh)
NS(=O)(=O)c1ccc(NNC(=O)c2cccs2)cc1	PfM18AAP inh-1 55 | PfM18AAP inh-2 36 | CTSL1 counter inactive
COc1ccccc1Cc1nnc(NC(=O)C2CCN(C(=O)c3ccco3)CC2)s1	PfM18AAP inh-1 42 | PfM18AAP inh-2 inactive | CTSL1 counter inactive
COC(=O)C[C@@H]1CC[C@@H]2[C@H](COc3ccc(NC(=O)c4cccc(OC)c4)cc3C(=O)N2C)O1	none (no result: Rce1 inh, PfM18AAP inh-1)
CCOC(=O)c1c(C)n(-c2ccc(C)cc2)c2c(C(C(C)=O)C(=O)O)c(Br)c(O)c(O)c12 (stereo not drawn)	PfM18AAP inh-1 65 | PfM18AAP inh-2 37 | CTSL1 counter inactive
O=C(N[C@H](Cc1ccccc1)C(=O)NCCCc1ccccc1)[C@H]1O[C@@H](n2ccc(=O)[nH]c2=O)[C@H](O)[C@@H]1O	none (no result: Rce1 inh, PfM18AAP inh-1)
O=C(NNC(=O)c1cccs1)Nc1cccc(Cl)c1	PfM18AAP inh-1 60 | PfM18AAP inh-2 inactive | CTSL1 counter inactive
N#CC1=C(N)NC(=S)C(C(N)=O)C1c1ccccc1F (stereo not drawn)	PfM18AAP inh-1 46 | PfM18AAP inh-2 30 | CTSL1 counter inactive
CCN(CC)c1ccc2cc(C=O)c(=O)oc2c1	none
C/C(=N\Nc1ccc2nncn2n1)c1ccccn1	PfM18AAP inh-1 40 | PfM18AAP inh-2 inactive | CTSL1 counter inactive
O=[N+]([O-])c1ccc(NNC(=S)Nc2ccccc2)cc1	PfM18AAP inh-1 39 (no result: NPR2 activator, PLCb3 inh, NPR1 activator, PLC-gamma1 inh) | PfM18AAP inh-2 32 | CTSL1 counter inactive
CNC(=S)NNC(=O)c1sccc1C	PfM18AAP inh-1 35 | PfM18AAP inh-2 inactive | CTSL1 counter inactive
COC(=O)[C@]12C[C@H](CC(=O)NCCCCc3ccccc3)C(=O)N(Cc3ccco3)C1=C[C@H](COCc1ccccc1)O[C@@H]2C	none (no result: Rce1 inh, PfM18AAP inh-1)
O=C(NNc1ccc([N+](=O)[O-])cc1)c1ccco1	PfM18AAP inh-1 69 | PfM18AAP inh-2 45 | CTSL1 counter inactive
COc1cc(/C=C2/C(=O)N(c3ccc(C(=O)O)cc3)N=C2C)cc(OC)c1O	PfM18AAP inh-1 50 | PfM18AAP inh-2 29 | CTSL1 counter inactive
